The structures appear in SMILES notation. Results filed as inconclusive are left out. Unmarked numbers belong to inactive results. Calls of active or inactive are those of the source.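 The calls were made as follows, unless noted: active = GFP signal, as percent of the solvent control, above the screen mean plus 3 SD, about 149; inconclusive = no reading because the compound's own fluorescence upset strain identification; inactive = the rest.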

One experiment can be described thus: modulators of LAP4-GFP expression in yeast, primary screen, S. cerevisiae, multiplex flow cytometry (AID 1873). To be noted: 3 h, at 10 µM, hits give high values. A general note: In flow cytometry, cells or beads pass a laser one at a time.
Regarding `CCN(CC)C(=O)N1CCN(C)CC1`, the GFP response vs DMSO was 101%.
As to `CC1(C)[C@@H](O)CC[C@]2(C)[C@H]3C(=O)C=C4[C@@H]5C[C@@](C)(C(=O)O)CC[C@]5(C)CC[C@@]4(C)[C@]3(C)CC[C@@H]12`, the GFP response vs DMSO was 112%.
Take `O=C(Nc1ccc(Cl)cn1)Nc1ccccc1Cl`: the GFP response vs DMSO is 111%.
On to `COc1c(C=O)c(CCN(C)C(=O)c2ccc(F)cc2)cc2c1OCO2`, for which the GFP response vs DMSO was 104%.
In the case of `COc1ccc(C2C3=C(CC(C)(C)CC3=O)N(C)C3=C2C(=O)CC(C)(C)C3)cc1`, the GFP response vs DMSO was 110%.
Consider `CC(C)(Sc1cc(C(C)(C)C)c(O)c(C(C)(C)C)c1)Sc1cc(C(C)(C)C)c(O)c(C(C)(C)C)c1`, for which the GFP response vs DMSO was 101%.
Still for that read-out and setting: next, `CC(=O)NC(NC(=S)N1CCCCCC1)C(Cl)(Cl)Cl` (stereo not given): 95.3%.
As for `Cc1ccc2c(CC(=O)O)coc2c1`, the GFP response vs DMSO was 73%.
The same measure, in the same setting: next, `COc1cccc(N2C(=O)CC(c3c[nH]c4ccccc34)C2=O)c1` (stereo not given): 106%; `CC1(CC(=O)Nc2ccccc2)NC(=S)N(c2ccccc2)N1` (stereo not given): 134%; `O=c1nc2n(c3c1oc1ccccc13)Cc1ccccc1-2`: 105%.
On to `COC(=O)c1ccc(NC(=O)C23CCC(C)(C(=O)O2)C3(C)C)cc1` (stereo not given), for which the GFP response vs DMSO was 115%.
With `c1cnc(N2CCN(Cc3ccc4c(c3)OCO4)CC2)nc1`, the GFP response vs DMSO is 97%.
Turning to `CCOC(=O)C1=C(N)Oc2c(c(=O)[nH]c3ccccc23)C1c1ccccc1` (stereo not given), the GFP response vs DMSO is 112%.
As to `CCOc1ccc2[nH]c3c(=O)n(CCc4ccc(OC)cc4)cnc3c2c1`, the GFP response vs DMSO was 120%.
Still for that read-out and setting: next, `CC(=O)OC(C)C[N+](C)(C)C` (stereo not given): 115%; `CNc1c2c(nn1C)CCCC2`: 97%.
In the case of `O=C(CN1C(=O)/C(=C/c2cccc(Br)c2)SC1=S)Nc1cccnc1`, the GFP response vs DMSO is 109%.
In the case of `N/C(Cc1ccc(Cl)cc1Cl)=N\OC(=O)c1ccc(Br)o1`, the GFP response vs DMSO is 167% (active).
For `O=C(c1ccco1)N1CCCN(Cc2nc(-c3ccc4c(c3)OCO4)no2)CC1`, the GFP response vs DMSO was 98.6%.
Regarding `Cc1ccc2c(c1)C(O)(C1COC(C)(C)CC1=O)C(=O)N2C` (stereo not given), the GFP response vs DMSO was 99.1%.
As for `CC(C)(C)C(=O)N1CCCC1C(=O)O` (stereo not given), the GFP response vs DMSO was 99.5%.
As to `COc1ccc(C2NC(=O)c3ccccc3O2)c(OC)c1OC` (stereo not given), the GFP response vs DMSO was 101%.
Turning to `CC(C(=O)O)c1cccc(C(=O)c2ccccc2)c1` (stereo not given), the GFP response vs DMSO was 110%.
`C[N+]1(C2CCC3CCCC2C3O)CCCCC1` (stereo not given): the GFP response vs DMSO is 82.8%.
On the same count and under the same terms, then `CCc1cc(=O)oc2cc3occ(-c4ccc(OC)c(F)c4)c3cc12`, with 93%; and `COC(=O)[C@H]1[C@H]2C[C@@H]3c4[nH]c5cc(OC)ccc5c4CCN3C[C@H]2C[C@@H](OC(=O)c2ccc(N)cc2)[C@@H]1OC`, with 94%; and `O=C(CN1CCN(Cc2ccccc2)CC1)N1CCCc2c1c(=O)oc1ccc(O)cc21`, with 77.6%.
For the compound `CCOc1ccc2ccccc2c1C(=O)N[C@@H]1C(=O)N2[C@@H]1SC(C)(C)[C@@H]2C(=O)O`, the GFP response vs DMSO is 85.5%.
With `COc1ccccc1N1CCN(CC(O)COc2cccc3ccccc23)CC1` (stereo not given), the GFP response vs DMSO is 109%.
As to `C[C@]12CC[C@@H]3c4ccc(O)cc4[C@@H](O)C[C@H]3[C@@H]1CC[C@@H]2O`, the GFP response vs DMSO is 98%.
Same read-out and setting: then `O[C@H]1COC2C1OC[C@@H]2O` (stereo not given in full), with 115%; and `O=C(NCCO)c1ccc(Cl)c(Cl)c1`, with 99.1%.
As for `O=C(Nc1ccc(C(=O)NC2CCCCC2)cc1)c1cccnc1`, the GFP response vs DMSO is 119%.
Regarding `CC(=O)Oc1ccc(C(c2ccc(OC(C)=O)cc2)c2ccccn2)cc1`, the GFP response vs DMSO was 125%.
Take `CC(CCc1ccccc1)NC(=O)/C=C/c1ccccc1` (stereo not given): the GFP response vs DMSO is 92.4%.
On to `Cc1ccc2nc(NC3=NC(CC(=O)O)C(=O)N3)nc(C)c2c1` (stereo not given), for which the GFP response vs DMSO was 93.3%.
Still for that read-out and setting: next, `O=C(NC(Nc1ccccn1)C(Cl)(Cl)Cl)c1ccccc1` (stereo not given): 103%.
As to `NC(N)=N/N=C/c1cccc(Cl)c1Cl`, the GFP response vs DMSO was 103%.
Still for that read-out and setting: then `COc1ccccc1C(=O)Oc1ccc2c(c1)O/C(=C\c1ccncc1)C2=O`, with 126%.

Another experiment in a line: modulators of AGP1-GFP expression in yeast TOR pathway, primary screen, cell-based, multiplex flow cytometry, S. cerevisiae (AID 1887;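 active = GFP signal above the screen-wide mean plus 3 SD, that is over about 124.5% of the solvent control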;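 also: AGP1-GFP fusion strain of S. cerevisiae within a five-strain barcoded multiplex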). As to conditions: 3 h, at 10 µM, hits give high values.
As for `CCN(CC)C(=O)N1CCN(C)CC1`, the GFP response, % of DMSO is 108%.
`CC1(C)[C@@H](O)CC[C@]2(C)[C@H]3C(=O)C=C4[C@@H]5C[C@@](C)(C(=O)O)CC[C@]5(C)CC[C@@]4(C)[C@]3(C)CC[C@@H]12`: the GFP response, % of DMSO was 91%.
As to `O=C(Nc1ccc(Cl)cn1)Nc1ccccc1Cl`, the GFP response, % of DMSO is 102%.
With `COc1c(C=O)c(CCN(C)C(=O)c2ccc(F)cc2)cc2c1OCO2`, the GFP response, % of DMSO is 106%.
The same measure, in the same setting: next, `COc1ccc(C2C3=C(CC(C)(C)CC3=O)N(C)C3=C2C(=O)CC(C)(C)C3)cc1`: 118%.
For the compound `CC(C)(Sc1cc(C(C)(C)C)c(O)c(C(C)(C)C)c1)Sc1cc(C(C)(C)C)c(O)c(C(C)(C)C)c1`, the GFP response, % of DMSO was 106%.
For the compound `CC(=O)NC(NC(=S)N1CCCCCC1)C(Cl)(Cl)Cl` (stereo not given), the GFP response, % of DMSO was 99.5%.
Regarding `Cc1ccc2c(CC(=O)O)coc2c1`, the GFP response, % of DMSO is 95.4%.
Consider `COc1cccc(N2C(=O)CC(c3c[nH]c4ccccc34)C2=O)c1` (stereo not given), for which the GFP response, % of DMSO was 97.1%.
Consider `CC1(CC(=O)Nc2ccccc2)NC(=S)N(c2ccccc2)N1` (stereo not given), for which the GFP response, % of DMSO was 104%.
As to `O=c1nc2n(c3c1oc1ccccc13)Cc1ccccc1-2`, the GFP response, % of DMSO is 108%.
As for `COC(=O)c1ccc(NC(=O)C23CCC(C)(C(=O)O2)C3(C)C)cc1` (stereo not given), the GFP response, % of DMSO was 106%.
`c1cnc(N2CCN(Cc3ccc4c(c3)OCO4)CC2)nc1`: the GFP response, % of DMSO was 103%.
Turning to `CCOC(=O)C1=C(N)Oc2c(c(=O)[nH]c3ccccc23)C1c1ccccc1` (stereo not given), the GFP response, % of DMSO is 107%.
Same read-out and setting: next, `CCOc1ccc2[nH]c3c(=O)n(CCc4ccc(OC)cc4)cnc3c2c1`: 101%; `CC(=O)OC(C)C[N+](C)(C)C` (stereo not given): 124%.
Take `CNc1c2c(nn1C)CCCC2`: the GFP response, % of DMSO is 106%.
`O=C(CN1C(=O)/C(=C/c2cccc(Br)c2)SC1=S)Nc1cccnc1`: the GFP response, % of DMSO is 109%.
For the compound `N/C(Cc1ccc(Cl)cc1Cl)=N\OC(=O)c1ccc(Br)o1`, the GFP response, % of DMSO was 43.5%.
In the case of `O=C(c1ccco1)N1CCCN(Cc2nc(-c3ccc4c(c3)OCO4)no2)CC1`, the GFP response, % of DMSO is 102%.
On to `Cc1ccc2c(c1)C(O)(C1COC(C)(C)CC1=O)C(=O)N2C` (stereo not given), for which the GFP response, % of DMSO is 98.8%.
As for `CC(C)(C)C(=O)N1CCCC1C(=O)O` (stereo not given), the GFP response, % of DMSO was 106%.
On the same count and under the same terms, next, `COc1ccc(C2NC(=O)c3ccccc3O2)c(OC)c1OC` (stereo not given): 104%; `CC(C(=O)O)c1cccc(C(=O)c2ccccc2)c1` (stereo not given): 107%.
Still for that read-out and setting: then `C[N+]1(C2CCC3CCCC2C3O)CCCCC1` (stereo not given), with 103%; and `CCc1cc(=O)oc2cc3occ(-c4ccc(OC)c(F)c4)c3cc12`, with 87.7%; and `COC(=O)[C@H]1[C@H]2C[C@@H]3c4[nH]c5cc(OC)ccc5c4CCN3C[C@H]2C[C@@H](OC(=O)c2ccc(N)cc2)[C@@H]1OC`, with 102%.
Consider `O=C(CN1CCN(Cc2ccccc2)CC1)N1CCCc2c1c(=O)oc1ccc(O)cc21`, for which the GFP response, % of DMSO was 84.3%.
For the compound `CCOc1ccc2ccccc2c1C(=O)N[C@@H]1C(=O)N2[C@@H]1SC(C)(C)[C@@H]2C(=O)O`, the GFP response, % of DMSO is 97.5%.
`COc1ccccc1N1CCN(CC(O)COc2cccc3ccccc23)CC1` (stereo not given): the GFP response, % of DMSO was 118%.
In the case of `C[C@]12CC[C@@H]3c4ccc(O)cc4[C@@H](O)C[C@H]3[C@@H]1CC[C@@H]2O`, the GFP response, % of DMSO is 104%.
Take `O[C@H]1COC2C1OC[C@@H]2O` (stereo not given in full): the GFP response, % of DMSO was 118%.
As for `O=C(NCCO)c1ccc(Cl)c(Cl)c1`, the GFP response, % of DMSO was 107%.
On to `O=C(Nc1ccc(C(=O)NC2CCCCC2)cc1)c1cccnc1`, for which the GFP response, % of DMSO was 105%.
Regarding `CC(=O)Oc1ccc(C(c2ccc(OC(C)=O)cc2)c2ccccn2)cc1`, the GFP response, % of DMSO was 117%.
As to `CC(CCc1ccccc1)NC(=O)/C=C/c1ccccc1` (stereo not given), the GFP response, % of DMSO was 81.7%.
Same read-out and setting: then `Cc1ccc2nc(NC3=NC(CC(=O)O)C(=O)N3)nc(C)c2c1` (stereo not given), with 106%; and `O=C(NC(Nc1ccccn1)C(Cl)(Cl)Cl)c1ccccc1` (stereo not given), with 102%; and `NC(N)=N/N=C/c1cccc(Cl)c1Cl`, with 98.8%.
With `COc1ccccc1C(=O)Oc1ccc2c(c1)O/C(=C\c1ccncc1)C2=O`, the GFP response, % of DMSO was 105%.
